# Experimental data reported in the supplement of paper PMC8728848.
# Shown is part of a subset that was picked to be rich in the strongest signals.
# B1: Gal 3 (Homo sapiens), P17931 (protein)
# chain: MADNFSLHDALSGSGNPNPQGWPGAWGNQPAGAGGYPGASYPGAYPGQAPPGAYPGQAPPGAYHGAPGAYPGAPAPGVYPGPPSGPGAYPSSGQPSAPGAYPATGPYGAPAGPLIVPYNLPLPGGVVPRMLITILGTVKPNANILDFQRGNDVAFHFNPRFNENNRRVIVCNTKLDNNWGREERQSVFPFESGKPFKIQVLVEPDHFKVAVNDAHLLQYNHRVKKLNEISKLGISGDIDLTSASYTMI
# Key:
# Assay in all cases: glycan array binding signal (z-score within array); higher = stronger binding
# Conditions in all cases: glycan notation: IUPAC condensed, linker removed
# [1] = biological target: Fuc(a1-2)Gal(b1-3)GlcNAc(b1-3)Gal(b1-4)Glc
# Procedure, shortened: (§1)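 Columns mapping to the same glycan were averaged after glycan names were converted to IUPAC-condensed notation. The data come from 3228 arrays in the Consortium for Functional Glycomics database, limited to those with an available protein sequence. Binding is reported as a within-array Z-score averaged across arrays of one protein sequence and across linkers.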
# [2] = biological target: Fuc(a1-2)Gal(b1-3)[Fuc(a1-4)]GlcNAc(b1-3)[Gal(b1-4)GlcNAc(b1-6)]Gal(b1-4)Glc
# Procedure, shortened: as §1
# [3] = biological target: Fuc(a1-2)Gal(b1-4)GlcNAc(b1-3)Gal(b1-4)GlcNAc(b1-3)Gal(b1-4)GlcNAc
# Procedure, shortened: as §1
# [4] = biological target: Fuc(a1-2)[Gal(a1-3)]Gal(b1-3)GlcNAc(b1-2)Man(a1-3)[Fuc(a1-2)[Gal(a1-3)]Gal(b1-3)GlcNAc(b1-2)Man(a1-6)]Man(b1-4)GlcNAc(b1-4)GlcNAc
# Procedure, shortened: as §1
# [5] = biological target: Fuc(a1-2)[Gal(a1-3)]Gal(b1-4)GlcNAc(b1-2)Man(a1-3)[Fuc(a1-2)[Gal(a1-3)]Gal(b1-4)GlcNAc(b1-2)Man(a1-6)]Man(b1-4)GlcNAc(b1-4)GlcNAc
# Procedure, shortened: as §1
# [6] = biological target: Fuc(a1-2)[GalNAc(a1-3)]Gal(b1-4)GlcNAc
# Procedure, shortened: as §1
# [7] = biological target: Fuc(a1-2)[GalNAc(a1-3)]Gal(b1-4)GlcNAc(b1-2)Man(a1-3)[Fuc(a1-2)[GalNAc(a1-3)]Gal(b1-4)GlcNAc(b1-2)Man(a1-6)]Man(b1-4)GlcNAc(b1-4)GlcNAc
# Procedure, shortened: as §1
# [8] = biological target: Fuc(a1-2)[GalNAc(a1-3)]Gal(b1-4)GlcNAc(b1-3)Gal(b1-4)GlcNAc(b1-3)Gal(b1-4)GlcNAc
# Procedure, shortened: as §1
# [9] = biological target: Fuc(a1-2)[GalNAc(b1-3)]Gal
# Procedure, shortened: as §1
# [10] = biological target: Fuc(a1-3)[Gal(b1-4)]GlcNAc6S
# Procedure, shortened: as §1
# [11] = biological target: Gal(a1-3)Gal(b1-4)GlcNAc(b1-3)GalNAc
# Procedure, shortened: as §1
# [12] = biological target: Gal(a1-3)[Gal(a1-4)]Gal(b1-4)GlcNAc
# Procedure, shortened: as §1
# [13] = biological target: Gal(a1-4)Gal(b1-3)GlcNAc(b1-2)Man(a1-3)[Gal(a1-4)Gal(b1-3)GlcNAc(b1-2)Man(a1-6)]Man(b1-4)GlcNAc(b1-4)GlcNAc
# Procedure, shortened: as §1
# [14] = biological target: Gal(b1-3)Gal(b1-4)GlcNAc(b1-2)Man(a1-3)[Gal(b1-3)Gal(b1-4)GlcNAc(b1-2)Man(a1-6)]Man(b1-4)GlcNAc(b1-4)GlcNAc
# Procedure, shortened: as §1
# [15] = biological target: Gal(b1-3)GalNAc(a1-3)[Fuc(a1-2)]Gal(b1-4)GlcNAc
# Procedure, shortened: as §1
# [16] = biological target: Gal(b1-3)[Neu5Ac(b2-6)]GalNAc
# Procedure, shortened: as §1
# [17] = biological target: Gal(b1-4)GlcNAc(b1-2)[Gal(b1-4)GlcNAc(b1-4)]Man(a1-3)[Gal(b1-4)GlcNAc(b1-2)[Gal(b1-4)GlcNAc(b1-6)]Man(a1-6)]Man(b1-4)GlcNAc(b1-4)GlcNAc
# Procedure, shortened: as §1
# [18] = biological target: Gal(b1-4)GlcNAc(b1-3)Gal(b1-3)GlcNAc
# Procedure, shortened: as §1
# [19] = biological target: Gal(b1-4)GlcNAc(b1-3)Gal(b1-4)GlcNAc(b1-3)Gal(b1-4)GlcNAc
# Procedure, shortened: as §1
# [20] = biological target: Gal(b1-4)GlcNAc(b1-3)[GlcNAc(b1-6)]Gal(b1-4)GlcNAc
# Procedure, shortened: as §1
# [21] = biological target: Gal3S(b1-4)[Fuc(a1-3)]Glc
# Procedure, shortened: as §1
# [22] = biological target: Gal6S(b1-4)Glc
# Procedure, shortened: as §1
# [23] = biological target: GalNAc(b1-3)Gal(a1-6)Gal(b1-4)Glc
# Procedure, shortened: as §1
# [24] = biological target: GlcNAc(a1-6)Gal(b1-4)GlcNAc
# Procedure, shortened: as §1
# [25] = biological target: GlcNAc(b1-4)GlcNAc(b1-4)GlcNAc(b1-4)GlcNAc(b1-4)GlcNAc
# Procedure, shortened: as §1
# [26] = biological target: GlcNAc(b1-6)Gal(b1-4)GlcNAc
# Procedure, shortened: as §1
# [27] = biological target: GlcNAc(b1-6)GalNAc
# Procedure, shortened: as §1
# [28] = biological target: Kdn(a2-3)Gal(b1-4)Glc
# Procedure, shortened: as §1
# [29] = biological target: Kdn(a2-3)Gal(b1-4)GlcNAc
# Procedure, shortened: as §1
# [30] = biological target: Man(a1-2)Man(a1-6)[Man(a1-3)]Man(a1-6)[Man(a1-2)Man(a1-2)Man(a1-3)]Man
# Procedure, shortened: as §1
binder,measurement,setting,value
B1,glycan array binding signal (z-score),[1],1.9
same,glycan array binding signal (z-score),[2],-0.331
same,glycan array binding signal (z-score),[3],3.62
same,glycan array binding signal (z-score),[4],3.84
same,glycan array binding signal (z-score),[5],5.09
same,glycan array binding signal (z-score),[6],2.16
same,glycan array binding signal (z-score),[7],4.33
same,glycan array binding signal (z-score),[8],4.1
same,glycan array binding signal (z-score),[9],-0.382
same,glycan array binding signal (z-score),[10],-0.391
same,glycan array binding signal (z-score),[11],0.949
same,glycan array binding signal (z-score),[12],-0.388
same,glycan array binding signal (z-score),[13],-0.389
same,glycan array binding signal (z-score),[14],4.28
same,glycan array binding signal (z-score),[15],2.57
same,glycan array binding signal (z-score),[16],-0.386
same,glycan array binding signal (z-score),[17],2.3
same,glycan array binding signal (z-score),[18],2.35
same,glycan array binding signal (z-score),[19],4.37
same,glycan array binding signal (z-score),[20],-0.307
same,glycan array binding signal (z-score),[21],-0.39
same,glycan array binding signal (z-score),[22],-0.376
same,glycan array binding signal (z-score),[23],-0.388
same,glycan array binding signal (z-score),[24],-0.392
same,glycan array binding signal (z-score),[25],-0.379
same,glycan array binding signal (z-score),[26],-0.389
same,glycan array binding signal (z-score),[27],-0.391
same,glycan array binding signal (z-score),[28],-0.391
same,glycan array binding signal (z-score),[29],-0.386
same,glycan array binding signal (z-score),[30],-0.379
